# Source: PubChem BioAssay (National Center for Advancing Translational Sciences (NCATS))
# BCR signal inh: chronic active BCR signaling inhibition; ABC-DLBCL IkBa-CBG/CBR reporter, luminescence ratio, 4 h; 340,000 tested, 0.05% active; Potency, µM (series often up to 46.1 µM), without a hit: at the highest dose activity change, negative = inhibition, actives largely listed as inhibitors; AID 493014; active = well fitted inhibition curve with a large enough effect in the signal ratio, with a control signal flat, not every such curve was filed as active; inconclusive = small, poorly fitted or top-dose-only effect, or effect the other way, or a change in a side signal; the % refers to the signal ratio;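 note: plate controls were basal doxycycline-induced cells for no effect and cells given 10 µM MG132 for full effect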
#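 Doxycycline induced both beetle luciferases in TMD8 lymphoma cells; IKK-driven degradation limits the IkappaBalpha-fused green signal, while red luminescence normalises for cell number and nonspecific effects. Compounds tested up to 46 uM, 4 hrs.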
# uPA generation: inhibitors of cell surface uPA generation | cell surface uPA generation assay, qHTS | Potency, µM (doses to about 38.3 µM), for the others: top-dose activity change, negative = inhibition, actives largely listed as inhibitors | 330,000 tested, 0.31% active | AID 540303; active = well fitted inhibition curve with a large enough effect; inconclusive = small, poorly fitted or top-dose-only effect; inactive = no such curve, though single readings can be large or run the other way; tested in mouse RAW 264.7 cells; note: % is set by controls: 0 for no effect and ±100 for the full control effect; nearly all actives have a fitted effect of over 55% in size
# a7 integrin act: activators of alpha7 integrin expression for muscular dystrophy; alpha7betagal myoblasts, beta-gal FDG fluorescence, 48 h; Potency, µM (top dose mostly 38.3 µM), for inactives: top-dose activation, usual class: activators; 350,000 tested, 0.064% active; AID 624291;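 note: 100% = response of the positive control SU9516; nearly all actives have a fitted effect of over 60% in size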
#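 Alpha7betagal+/- myoblasts (passage 13) were plated 16-24 hr, then exposed to compounds (1:260 dilution of DMSO stock) for 48 hours at 37C. After MPER lysis, β-galactosidase reporter activity was read as FDG fluorescence (ex 480/em 540) after 30 minutes.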
# Mito fusion act: blocks mitochondrial division or promotes mitochondrial fusion; Potency, µM (doses to about 46.1 µM), for the others: at the highest dose growth rescue (activation), most hits filed as activators; S. cerevisiae fusion-defective mutant growth rescue, CellTiterGlo 48 h; 320,000 tested, 0.23% active; note: % of control where 0% means no effect; nearly all actives have a fitted effect of over 45% in size
#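 Yeast fusion mutant, YPEG (non-fermentable carbon), compound, 48 h at 37C non-permissive; CellTiterGlo added, 10 min RT, luminescence read. Rescued growth = division inhibition.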
# RORgamma inh: ROR gamma (mouse) transcription inhibition; Drosophila S2 Gal4-RORgamma UAS-luciferase reporter, 20 h; AID 2551; 310,000 tested, 5.4% active; Potency, µM (titrated, usually from 53.6 µM), inactives show top-dose activity change, negative = inhibition, usual class: inhibitors; note: % is set by controls: 0 for no effect and ±100 for the full control effect; nearly all actives have a fitted effect of over 60% in size
# Target sequence (P51450 whole entry, looked up, the tested form may be a part): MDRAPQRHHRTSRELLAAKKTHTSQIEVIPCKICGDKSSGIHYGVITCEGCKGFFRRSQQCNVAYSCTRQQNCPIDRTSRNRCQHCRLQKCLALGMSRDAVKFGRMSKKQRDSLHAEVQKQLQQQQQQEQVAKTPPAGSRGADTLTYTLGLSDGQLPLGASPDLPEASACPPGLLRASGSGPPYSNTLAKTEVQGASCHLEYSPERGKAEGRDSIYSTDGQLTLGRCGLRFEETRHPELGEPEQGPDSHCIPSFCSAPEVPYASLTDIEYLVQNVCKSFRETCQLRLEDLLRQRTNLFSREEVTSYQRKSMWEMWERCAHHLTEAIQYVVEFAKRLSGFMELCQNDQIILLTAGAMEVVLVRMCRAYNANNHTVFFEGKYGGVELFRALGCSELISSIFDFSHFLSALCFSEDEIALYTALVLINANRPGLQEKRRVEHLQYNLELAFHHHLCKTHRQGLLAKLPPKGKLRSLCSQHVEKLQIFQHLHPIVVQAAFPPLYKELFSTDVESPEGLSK
#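 Stably transfected Drosophila Schneider cells are the test system, with ROR gamma fused to Gal4 and luciferase under UAS control; luminescence is read after 20 hr of 700 uM copper sulfate induction at ambient temperature.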
# Gal4-VP16 FLuc: Gal4-VP16 reporter inhibition counter-screen; 310,000 tested, 3.5% active; Potency, µM (highest dose often 53.6 µM), for the others: at the highest dose activity, negative = inhibition, usual class: inhibitors; Drosophila S2 Gal4-VP16 UAS-luciferase, luminescence, 20 h;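 note: Gal4-VP16 expression switched on by copper sulfate through the metallothionein promoter; % is set by controls: 0 for no effect and ±100 for the full control effect; nearly all actives have a fitted effect of over 50% in size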
# Numbers without * were called inactive; ? = inconclusive; / = no result shown; [ ] = dose if it differs, or a comment. A selection: hits, their analogues and other compounds. The true share with any hit is near 5.5%. Unless noted, calls come from the whole dose curve; as a rule, active = well fitted curve in the direction sought with a large enough effect; inconclusive = small, poorly fitted or top-dose-only effect, or another doubt; inactive = no such curve, though single readings can be large; an effect the other way counts as inactive or inconclusive. Potency is the fitted concentration of half-maximal effect.
SMILES,BCR signal inh,uPA generation,a7 integrin act,Mito fusion act,RORgamma inh,Gal4-VP16 FLuc
Cc1ccc(Nc2nc(N)nc(CSc3nncn3C)n2)cc1,-16%,-3%,28%,3%,-84%,11µM*
O=C(N/N=C/c1ccccn1)c1cc(C2CC2)nc2ccccc12,?,0%,-35%,-2%,10µM*,13µM*
O=C(/C=C/c1ccc(F)cc1)NC(=S)N1CCN(c2ccccn2)CC1,?,1%,-12%,1%,2.5µM*,20µM*
O=C(Nc1ccc(-c2nc3ccccc3[nH]2)cc1)c1ccc2c(c1)OCO2,14%,-3%,-52%,1%,?,11µM*
Cc1ccc(NC(=O)CSCC(=O)N(C)CC(=O)Nc2cccc(F)c2)cc1,1%,-1%,20%,-5%,/,/
CCc1nc2ccc(C(=O)O)cc2nc1CC,?,-2%,-5%,0%,0.71µM*,?
O=C(CCl)N(c1ccccc1)C1CCCCC1,?,-16%,-57%,2%,0.71µM*,3.5µM*
CCC1CCCCN1C(=O)c1ccc2c(c1)N(Cc1cccc(Cl)c1)C(=O)c1ccccc1S2(=O)=O (stereo unspecified),5%,/,/,/,/,/
COc1cccc(N2CCN(C(=O)CCCCCNc3nc(=S)[nH]c4ccccc34)CC2)c1,-14%,-1%,-58%,-4%,8.9µM*,?
COC(=O)CC1c2ccccc2C=C(C2CC2)N1C(=O)OC (stereo unspecified),/,/,/,/,2%,-6%
CC(C)(C)CC(C)(C)c1ccc(O)c(-n2nc3ccccc3n2)c1,/,/,/,/,-8%,-5%
Cc1ccc(N2C(=O)c3cccc4c([N+](=O)[O-])ccc(c34)C2=O)c2cccnc12,6%,?,1%,2%,25%,-11%
Cc1nn(CCC(=O)NNC(=S)Nc2ccc([N+](=O)[O-])cc2)c(C)c1[N+](=O)[O-],?,-5%,1%,3%,-17%,-1%
O=C(c1ccc(F)cc1)c1cc2ccc(O)cc2oc1=O,?,-1%,-19%,7%,-11%,-3%
O=C(Nc1ccc(S(=O)(=O)N2CCOCC2)cc1)c1ccc(CN2CCc3ccccc3C2)cc1,-11%,-9%,-53%,8%,8.9µM*,2.2µM*
COc1cccc(/C=N/NC(=O)CNC(=O)c2ccncc2)c1O,-20%,?,-17%,-4%,16µM*,?
Cc1ccc(CN=c2c([N+](=O)[O-])nn(-c3ccc(Cl)cc3)n2O)cc1,11%,-23%,-19%,0%,-20%,-10%
O=C(Oc1ccccc1)C1O[C@@H]1c1ccccc1 (stereo partly specified),/,/,/,/,-23%,-8%
COc1cccc(CN2CCN(C(=S)NCc3ccc(Cl)cc3)CC2)c1,?,5%,-7%,13%,30%,-19%
COc1ccc(-c2cc(-c3ccc(Cl)cc3)n[nH]2)c(O)c1,?,-32%,?,-9%,8.9µM*,?
Cc1ccc([N+](=O)[O-])cc1S(=O)(=O)N(C(=O)c1ccncc1)c1ccc2oc3c(c2c1)CCCC3,10%,4%,3%,13µM*,-25%,-9%
COc1ccc(-c2nn(-c3ccccc3)cc2C(=O)NC(=S)NNC(=O)c2ccncc2)cc1,?,?,-41%,12%,6.3µM*,-26%
O=C(NC(=S)Nc1ccccc1N1CCCC1)c1ccc([N+](=O)[O-])cc1,4%,-7%,-21%,?,0.05µM*,0.11µM*
NS(=O)(=O)c1cccc(NC(=O)COC(=O)c2ccccc2SCC(=O)N2CCCC2)c1,?,6%,11%,/,/,/
O=C(NC(=S)Nc1ccccn1)c1ccc([N+](=O)[O-])cc1,1%,-3%,10%,-3%,5µM*,11µM*
SMILES,BCR signal inh,uPA generation,a7 integrin act,Mito fusion act,RORgamma inh,Gal4-VP16 FLuc
CCCCOc1ccc(/C=N/NC(=S)Nc2cc(C)ccc2C)cc1,-18%,2%,9%,-5%,6.3µM*,5µM*
C[C@@]12C(=O)OC(=O)[C@@]1(C)[C@@H]1CC[C@@H]2O1,/,/,/,/,30%,9%
CCn1cc(/C=N/NC(=O)c2ccc3c(c2)OCO3)c(C)n1,?,0%,13%,-1%,-16%,19%
Cc1ccc(CNC(=O)c2ccc(CSCc3c(F)cccc3Cl)o2)cc1,1%,/,/,/,/,/
CC(=O)Nc1scc(C)c1-c1nc2ccccc2s1,-4%,-2%,2%,2%,1.1µM*,8.9µM*
Cc1cc(C)c(Cn2cnc3ccccc32)c(C)c1,1%,-10%,?,5%,5.6µM*,-56%
CCN(CC(=O)Nc1c(F)cccc1F)C(=O)CNC(=O)c1ccc(C)s1,?,4%,15%,3%,-24%,26%
CCOc1ccccc1NC(=O)C(OC(=O)c1ccc(O)cc1)c1ccccc1 (stereo unspecified),?,-13%,4%,?,18µM*,?
Cc1ccc(C)c(NC(=O)C(=O)NCCc2c[nH]c3ccccc23)c1,?,1%,7%,-6%,?,-15%
COc1cc(C2C(=O)N(C3CCCCCC3)CC(=O)N2Cc2ccccc2)ccc1OC(C)C (stereo unspecified),-2%,/,/,/,/,/
S=C(NCc1ccco1)N/N=C/c1ccncc1,?,1%,?,-1%,16µM*,?
O=C(O)c1ccc(S(=O)(=O)c2ccc3c(c2)C(=O)N(NC(=O)c2ccc(O)cc2)C3=O)cc1,?,0%,1%,-3%,6.3µM*,10µM*
CCOc1cc(/C=N/Nc2nnc(C)n2N)ccc1OC(C)=O,?,-17%,-20%,-9%,11µM*,?
S=C(NCCc1c[nH]c2ccccc12)NC1CCCCC1,?,0%,5%,16%,14µM*,-26%
Cc1ccc(-c2cc(C(=O)N3CCN(c4ccccc4O)CC3)c3ccccc3n2)cc1,21%,-4%,14%,19%,/,/
CC1CC(C)CN(Cc2nc(N)nc(Nc3ccccc3)n2)C1 (stereo unspecified),-1%,-1%,11%,-3%,-40%,3%
O=C(CCN1CCCCC1)c1ccccc1,?,/,-43%,-3%,7%,0%
O=C(COc1c(Br)cc(Br)c2cccnc12)Nc1ccccc1F,0%,11%,4%,12%,?,20µM*
Cc1cccc(NC(=S)N=Nc2c(O)n(C)c3ccc(S(=O)(=O)N4CCOCC4)cc23)c1,?,-7%,-28%,3%,0.13µM*,0.71µM*
COC(=O)c1ccccc1C(=O)N1CCCC(C(=O)c2ccc(OC)c(OC)c2)C1 (stereo unspecified),0%,10%,-22%,2%,3%,-9%
Cc1c2c(c(O)c3c(O)cccc13)C(=O)O[C@H]2C1C(N(C)C)C(O)=C(C(N)=O)C(=O)[C@H]1O (stereo partly specified),/,/,/,/,8%,-9%
CCOc1ccc2ccccc2c1C1NC(=S)N(C)C(C)=C1C(=O)OC (stereo unspecified),11%,-1%,3%,4%,-4%,-6%
